Laboratory results: PubChem BioAssay (EPA / NIEHS)
Inconclusive results are not listed. Activity calls are given as the source filed them. The calls were made as follows, unless noted: active = hit-call score of the fitted dose curve at least 0.9, where 1 is the maximum; inactive = score below 0.9.

Experiments:
[1] = CCTE_Mundy_HCI_Cortical_NOG_NeuriteCount: CCTE's Neurite Outgrowth Assay in rat cortical cells for Neurite Count, Mundy Lab (AID 2284212);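 also: cells fixed about two days after chemical exposure began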
In short: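 Rat cortical primary cells; compound added 2 h post-plating, 1/10 dilution of working solution. Anti-betaIII-tubulin/AF488 ICC; ArrayScan neurite count vs DMSO.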

[2] = CCTE_Mundy_HCI_Cortical_NOG_NeuriteLength: CCTE's Neurite Outgrowth Assay in rat cortical cells for Neurite Length, Mundy Lab (AID 2284213)
In short: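 First, rat primary cortical cells were plated and, 2 h later, given test chemical as a 1/10 dilution. Finally, βIII-tubulin immunostaining enabled automated imaging of neurite length.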

[3] = CCTE_Mundy_HCI_hN2_NOG_NeuriteCount: CCTE's Neurite Outgrowth Assay in human hN2 cells for Neurite Count, Mundy Lab (AID 2284219; active = hit-call score of the fitted dose curve at least 0.9, where 1 is the maximum)
In short: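 In this morphology assay, hNP1-derived neurons received test chemical 2 h post-plating and were fixed two days later in warm paraformaldehyde/sucrose containing Hoechst 33342. Neurites, labelled by rabbit anti-βIII-tubulin (1:800) and Alexa Fluor-488 (1:500), were counted automatically.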

[4] = CCTE_Mundy_HCI_hN2_NOG_NeuriteLength: CCTE's Neurite Outgrowth Assay in human hN2 cells for Neurite Length, Mundy Lab (AID 2284220; active = hit-call score of the fitted dose curve at least 0.9, where 1 is the maximum)
In short: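 Read-out is neurite length from high-content imaging of βIII-tubulin/Alexa Fluor-488-labelled neurons, referenced to DMSO controls.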

[5] = CCTE_Mundy_HCI_hN2_NOG_NeuronCount: CCTE's Neurite Outgrowth Assay in human hN2 cells for Neuron Count, Mundy Lab (AID 2284221; active = hit-call score of the fitted dose curve at least 0.9, where 1 is the maximum)
In short: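 Read-out is the number of betaIII-tubulin-positive neurons imaged by automated high-content analysis, with DMSO as negative control.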

[6] = CCTE_Mundy_HCI_Cortical_NOG_NeuronCount: CCTE's Neurite Outgrowth Assay in rat cortical cells for Neuron Count, Mundy Lab (AID 2284236; active = hit-call score of the fitted dose curve at least 0.9, where 1 is the maximum;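 also: neurons counted by imaging betaIII-tubulin and Hoechst stained cortical cells; cells exposed to compound for about 48 hours before fixation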)
In short: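 Read-out: neuron number by high-content imaging of betaIII-tubulin (Alexa Fluor-488) and Hoechst-labelled rat primary cortical cells.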

[7] = CCTE_Mundy_HCI_Cortical_NOG_BPCount: CCTE's Neurite Outgrowth Assay in rat cortical cells for Branch Point Count, Mundy Lab (AID 2284237)
In short: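 Measured 50.33 h after dosing, this morphology endpoint uses rat primary cortical cultures labelled for betaIII-tubulin. Branch points are quantified by high-content imaging, with DMSO as negative control and baseline.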

[8] = test system: Brachyury (BRA) Protein Expression, Deisenroth Lab, TBXT (gene 6862); test: CCTE_Deisenroth_DEVTOX-GLR_legacy_Bra: (Legacy) CCTE's DevTox GLR-Endo Assay Evaluation of Brachyury (BRA) Protein Expression, Deisenroth Lab (AID 2284329)
In short: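 Readout: percent Bra+ cells by high-content fluorescence imaging, Bra+ meaning mean intensity 5x BMAD over pluripotent control median. RUES2-GLR cells dosed twice over 48 h differentiation; DMSO-control median subtracted before concentration-response fitting.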

[9] = CCTE_Deisenroth_DEVTOX-GLR_legacy_CellCount: (Legacy) Viability Assessment in CCTE's DevTox GLR-Endo Assay, Deisenroth Lab (AID 2284331); conditions: actives raise or lower the signal
In short: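 Nuclei count by fluorescence high-content imaging (5 fields/well) after 48 h differentiation of RUES2-GLR cells. Two exposures, 24 h apart; 1 nM - 200 uM series; n=4. Bidirectional fit vs DMSO.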

[10] = test system: SRY-box transcription factor 17 (SOX17) Protein Expression, Deisenroth Lab, SOX17 (gene 64321); test: CCTE_Deisenroth_DEVTOX-GLR_legacy_Sox17: (Legacy) CCTE's DevTox GLR-Endo Assay Evaluation of SRY-box transcription factor 17 (SOX17) Protein Expression, Deisenroth Lab (AID 2284341); conditions: actives raise or lower the signal
In short: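 RUES2-GLR human pluripotent cells, seeded 24 h, then differentiated 48 h in defined media with two chemical exposures 24 h apart (1 nM - 200 uM, 10 points). Sox17+ fraction from high-content fluorescence imaging; bidirectional fit versus 0.2% DMSO.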

[11] = test system: SRY-box transcription factor 2 (SOX2) Protein Expression, Deisenroth Lab, SOX2 (gene 6657); test: CCTE_Deisenroth_DEVTOX-GLR_legacy_Sox2: (Legacy) CCTE's DevTox GLR-Endo Assay Evaluation of SRY-box transcription factor 2 (SOX2) Protein Expression, Deisenroth Lab (AID 2284346)
In short: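 Read-out: fraction of Sox2+ cells by high-content fluorescence imaging of fixed RUES2-GLR cells after 48 h differentiation with two 24 h-spaced exposures. Positivity cutoff 5x BMAD above endoderm control median; 0.2% DMSO median subtracted.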

[12] = test system: SRY-box transcription factor 2 (SOX2) Protein Expression, Deisenroth Lab, SOX2 (gene 6657); test: CCTE_Deisenroth_DEVTOX-GLR_Endo_SOX2: CCTE's DevTox GLR-Endo Assay Evaluation of SRY-box transcription factor 2 (SOX2) Protein Expression, Deisenroth Lab (AID 2284412; active = hit-call score of the fitted dose curve at least 0.9, where 1 is the maximum)
In short: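 Endpoint is percent SOX2-positive cells (SOX2+ count/total cells) minus 0.2% DMSO control, from high-content imaging of fixed, nuclear-stained RUES2-GLR cells. Dosing twice at 24 h intervals over 48 h differentiation, 1 nM–200 uM in 10 points.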

[13] = test system: SRY-box transcription factor 17 (SOX17) Protein Expression, Deisenroth Lab, SOX17 (gene 64321); test: CCTE_Deisenroth_DEVTOX-GLR_Endo_SOX17: CCTE's DevTox GLR-Endo Assay Evaluation of SRY-box transcription factor 17 (SOX17) Protein Expression, Deisenroth Lab (AID 2284413)
In short: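 Human RUES2-GLR cells carrying an inducible fluorescent reporter are differentiated in defined media for 48 h and dosed twice, 24 h apart. After fixation and nuclear staining, imaging yields SOX17+ cell percentage relative to 0.2% DMSO-treated differentiated cells.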

[14] = test system: Brachyury (BRA) Protein Expression, TBXT (gene 6862); test: CCTE_Deisenroth_DEVTOX-GLR_Endo_BRA: CCTE's DevTox GLR-Endo Assay Evaluation of Brachyury (BRA) Protein Expression, Deisenroth Lab (AID 2284417)
In short: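 RUES2-GLR human pluripotent cells, seeded 24 h, then differentiated 48 h in defined media with two chemical exposures 24 h apart (10-point series, 1 nM - 200 uM). Fixed, nuclear-stained, imaged; endpoint is percent BRA+ cells minus 0.2% DMSO control.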

[15] = CCTE_Deisenroth_DEVTOX-GLR_Endo_CellCount: Viability Assessment in CCTE's DevTox GLR-Endo Assay, Deisenroth Lab (AID 2284420)
In short: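 Measured 48 h after dosing: fluorescent nuclei counted by imaging in human RUES2-GLR cells under defined differentiation media, tested at 1 nM - 200 uM. Values are percent cell-count change relative to 0.2% DMSO.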

[16] = test system: SRY-box transcription factor 17 (SOX17) Protein Expression, Deisenroth Lab, SOX17 (gene 64321); test: CCTE_Deisenroth_DEVTOX-GLR_Pluri_SOX17: CCTE's DevTox GLR-Pluri Assay Evaluation of SRY-box transcription factor 17 (SOX17) Protein Expression, Deisenroth Lab (AID 2284427; active = hit-call score of the fitted dose curve at least 0.9, where 1 is the maximum)
In short: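 Using an inducible fluorescent SOX17 reporter in human pluripotent RUES2-GLR cells, compounds (1 nM - 200 uM) were given twice over 48 h differentiation. Percent SOX17+ cells minus DMSO control came from high-content image analysis.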

[17] = test system: SRY-box transcription factor 2 (SOX2) Protein Expression, Deisenroth Lab, SOX2 (gene 6657); test: CCTE_Deisenroth_DEVTOX-GLR_Pluri_SOX2: CCTE's DevTox GLR-Pluri Assay Evaluation of SRY-box transcription factor 2 (SOX2) Protein Expression, Deisenroth Lab (AID 2284428)
In short: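 Percent SOX2+ RUES2-GLR cells, determined by fluorescence microscopy after 48 h and two 24-h-interval chemical exposures spanning 1 nM–200 uM, served as the endpoint. Values are expressed relative to 0.2% DMSO; total cell counts assessed viability.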

[18] = test system: Brachyury (BRA) Protein Expression, Deisenroth Lab, TBXT (gene 6862); test: CCTE_Deisenroth_DEVTOX-GLR_Pluri_BRA: CCTE's DevTox GLR-Pluri Assay Evaluation of Brachyury (BRA) Protein Expression, Deisenroth Lab (AID 2284429; active = hit-call score of the fitted dose curve at least 0.9, where 1 is the maximum)
In short: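 RUES2-GLR reporter line; 48 h mesoderm differentiation; two exposures, 24 h apart; 1 nM - 200 uM, 10 points; nuclear stain, high-content imaging, 5 fields/well; endpoint = %BRA+ cells of total count minus 0.2% DMSO; n=4.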

[19] = CCTE_Deisenroth_DEVTOX-GLR_Pluri_CellCount: Viability Assessment in CCTE's DevTox GLR-Pluri Assay Evaluation of Total Cell Counts, Deisenroth Lab (AID 2284430)
In short: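 Cytotoxicity readout: fluorescent nuclei counts by high-content imaging, expressed as percent change relative to 0.2% DMSO. Human RUES2-GLR pluripotent line differentiated 48 h, dosed twice at 24-h intervals across 1 nM - 200 uM (10 points).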

Row | Compound | outcome [1] | outcome [2] | outcome [3] | AC50 [4] | AC50 [5] | outcome [6] | outcome [7] | AC50 [8] | AC50 [9] | AC50 [10] | AC50 [11] | AC50 [12] | AC50 [13] | AC50 [14] | AC50 [15] | outcome [16] | AC50 [17] | AC50 [18] | AC50 [19]
1 | [Li+] | inactive | inactive | inactive | 0.3 µM (active) | 0.304 µM (active) | inactive | inactive |  |  |  |  |  |  |  |  |  |  |  | 
2 | c1cc(-c2cnn3cc(-c4ccc(OCCN5CCCCC5)cc4)cnc23)ccn1 |  |  |  |  |  |  |  | 20 µM (active) | 20 µM (active) | 24.6 µM (active) | 5.11 µM (active) | 30.1 µM (active) | 24.1 µM (active) | 1.44 µM (active) | 20 µM (active) | inactive | 3.94 µM (active) | 3.02 µM (active) | 3.39 µM (active)
